IL1B secr inh: inflammasome signaling inhibition, IL-1 beta readout | THP-1 LPS/ATP IL-1B secretion, AlphaLISA, 16 h; stronger effect = lower value | activity change, % at 57.5 µM | 360,000 tested, 4.7% active | AID 743279; in the data active means activity change below about -50%; inconclusive means mostly about -30% to -49%
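Secreted IL-1B measured by AlphaLISA bead assay after 16 h compound exposure of THP-1 cells; compounds (final up to 57.5 uM) added 1 h before LPS (250 ng/mL) and ATP (1.25 mM) stimulation; lower signal means less secretion.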
HT1080-NT tox: kills 2HG-producing HT-1080-NT fibrosarcoma cells; 360,000 tested, 1.6% active; Potency, µM (titrated, usually from 46.1 µM), hits mostly cytotoxic; HT-1080-NT fibrosarcoma viability, CellTiter-Glo ATP luminescence, 48 h;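 further: NT is the 2HG producing partner of a matched IDH1 knockdown line; nearly all actives have a fitted effect of over 55% in size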
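Read-out is CellTiter-Glo luminescence after 10 minutes at room temperature, following 48 hours' compound treatment of HT-1080-NT cells (750 cells/well, RPMI, 5% FBS, 37 degrees C).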
TDP1 cell noCPT: qHTS for Inhibitors of human tyrosyl-DNA phosphodiesterase 1 (TDP1): qHTS in cells in absence of CPT. DT40 Tdp1-/- hTDP1 cells, no CPT, ATP luminescence, 48 h. Potency, µM (series often up to 46.2 µM), actives largely listed as inhibitors. 420,000 tested, 15% active. AID 686978, 2013; further: nearly all actives have a fitted effect of over 55% in size
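Cells were dispensed at 400 per well, compounds added by pin tool, plates incubated ≥48 hr at 37 °C, then CellTiter-Glo added for 30 min at room temperature before luminescence reading. Line: DT40 Tdp1-/- complemented with hTDP1; camptothecin omitted.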
HT1080 IDH1KD tx: HT-1080 IDH1 knockdown cell toxicity (counter line). HT-1080 IDH1 knockdown viability, ATP luminescence, 48 h. 360,000 tested, 2% active. AID 686971. Potency, µM (doses to about 46.1 µM), hits mostly cytotoxic
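IDH1KD HT-1080 cells, 750/well, RPMI + 5% FBS; compound pinned after 2 h settling; 48 h, 37 °C; CellTiter-Glo luminescence; % activity normalised to DMSO and no-cell wells; curves fitted, classed by r2 and efficacy.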
DT40 TDP1 CPT: DT40-hTDP1 cell growth loss with CPT; chicken DT40 Tdp1-/-;hTDP1 cells + 20 nM CPT, ATP luminescence, 48 h; Potency, µM (doses to about 46.2 µM), usual class: inhibitors; 420,000 tested, 12% active; further: nearly all actives have a fitted effect of over 55% in size
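Chicken DT40 Tdp1-/- cells stably complemented with human TDP1 were seeded at 400 cells/well in medium containing 20 nM camptothecin, exposed to pin-transferred compounds, and grown at 37 °C for at least 48 hr. Viability was read as ATP luminescence.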
12-LOX inh: blocks human arachidonate 12S-lipoxygenase; P18054; purified 12hLO, xylenol orange hydroperoxide absorbance; Potency, µM (titrated, usually from 108 µM), hits mostly inhibitors; 580,000 tested, 1.1% active
Target sequence (P18054 whole entry, looked up): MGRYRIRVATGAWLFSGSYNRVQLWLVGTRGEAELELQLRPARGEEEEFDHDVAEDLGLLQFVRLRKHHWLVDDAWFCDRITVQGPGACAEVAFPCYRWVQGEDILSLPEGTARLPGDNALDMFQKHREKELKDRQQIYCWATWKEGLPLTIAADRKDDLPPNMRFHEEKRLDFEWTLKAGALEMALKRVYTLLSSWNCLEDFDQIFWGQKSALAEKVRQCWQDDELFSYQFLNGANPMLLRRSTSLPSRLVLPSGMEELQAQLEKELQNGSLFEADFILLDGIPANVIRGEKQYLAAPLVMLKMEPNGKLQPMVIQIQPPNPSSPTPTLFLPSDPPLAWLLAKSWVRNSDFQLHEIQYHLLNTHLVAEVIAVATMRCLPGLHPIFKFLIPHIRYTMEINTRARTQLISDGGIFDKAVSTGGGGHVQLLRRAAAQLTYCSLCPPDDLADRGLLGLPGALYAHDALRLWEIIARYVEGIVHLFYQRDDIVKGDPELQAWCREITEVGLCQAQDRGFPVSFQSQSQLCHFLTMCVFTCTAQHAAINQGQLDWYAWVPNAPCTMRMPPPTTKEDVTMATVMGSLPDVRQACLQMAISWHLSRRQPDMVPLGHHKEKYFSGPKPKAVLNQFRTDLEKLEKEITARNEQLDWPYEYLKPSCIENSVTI
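Purified human 12hLO at 150 nM in 25 mM Hepes, 0.01% Triton X-100, pH 7.0, preincubated 15 min at room temperature with compound. Reaction started with 40 uM arachidonic acid, 30 min at room temperature. Hydroperoxide measured by Fe-xylenol orange, 573/405 nm absorbance ratio.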
Large screens that a line does not name were inactive. This excerpt belongs to a sample that is enriched for hits. Unless noted, the call rests on the fitted dose curve; in most records, active means well fitted curve in the direction sought with a large enough effect; inconclusive means small, poorly fitted or top-dose-only effect, or another doubt; inactive means no such curve, though single readings can be large; an effect the other way counts as inactive or inconclusive.

COc1ccc2c(c1)CCC(C)N2C(=O)C(=O)c1c[nH]c2ccccc12 (stereo not drawn)	HT1080-NT tox inconclusive, TDP1 cell noCPT inconclusive, DT40 TDP1 CPT 21µM
Cc1cccc(Nc2nc(N)nc(CSc3nccc(C)n3)n2)c1	none
CCOC(=O)C1CCN(C(=O)c2oc3ccc4c(c3c2C)C(O)CC2(CCCCC2)O4)CC1 (stereo not drawn)	TDP1 cell noCPT inconclusive, DT40 TDP1 CPT inconclusive
CC(=O)C(N=Nc1ccccc1)(Sc1nnc(-c2ccccc2)n1-c1ccccc1)C(C)=O	TDP1 cell noCPT 16µM, DT40 TDP1 CPT inconclusive
Clc1nssc1=Nc1ccc(Br)cc1	IL1B secr inh -97, HT1080-NT tox 16µM, TDP1 cell noCPT 13µM, HT1080 IDH1KD tx inconclusive, DT40 TDP1 CPT 10µM, 12-LOX inh 4µM
COc1ccc(S(=O)(=O)N2CCN(C(=O)CN3C(=O)NC(C)(c4ccc5ccccc5c4)C3=O)CC2)cc1 (stereo not drawn)	TDP1 cell noCPT 23.1µM, DT40 TDP1 CPT inconclusive
COc1ccc(-c2nc3sc(CCNS(=O)(=O)c4ccccc4)c(C)n3n2)cc1	none (no result: IL1B secr inh, HT1080-NT tox, HT1080 IDH1KD tx)
CCOC(=O)c1c(-c2ccc(C)cc2)csc1NC(=O)CCN1CCOCC1	TDP1 cell noCPT 23µM, DT40 TDP1 CPT inconclusive, 12-LOX inh inconclusive
COc1ccc(C(C[N+](=O)[O-])c2c(C)[nH]n(-c3ccccc3)c2=O)cc1 (stereo not drawn)	IL1B secr inh -52, HT1080-NT tox inconclusive, TDP1 cell noCPT 16µM, DT40 TDP1 CPT 13µM, 12-LOX inh inconclusive
CCCCn1nc(C(=O)NC2CCS(=O)(=O)C2)c2ccccc2c1=O (stereo not drawn)	none (no result: IL1B secr inh, HT1080-NT tox, TDP1 cell noCPT, HT1080 IDH1KD tx, DT40 TDP1 CPT)
O=C(Nc1ncc(Cc2ccc(Cl)cc2)s1)c1ccc2c(c1)CC(c1ccccc1)OC2=O (stereo not drawn)	TDP1 cell noCPT 7.31µM, DT40 TDP1 CPT 4.61µM (no result: IL1B secr inh, HT1080-NT tox, HT1080 IDH1KD tx)
O=S(=O)(Cc1ccccc1)NC[C@H]1COCc2nc3ccccc3n21	none (no result: IL1B secr inh, HT1080-NT tox, TDP1 cell noCPT, HT1080 IDH1KD tx, DT40 TDP1 CPT)
COc1cc(C)c(C)cc1S(=O)(=O)NCC(C)O (stereo not drawn)	none (no result: IL1B secr inh, HT1080-NT tox, TDP1 cell noCPT, HT1080 IDH1KD tx, DT40 TDP1 CPT)
COc1cccc(NC(=O)CN(C)CC(=O)Nc2ccc(C)cc2Cl)c1	TDP1 cell noCPT 13µM, DT40 TDP1 CPT inconclusive
COc1ccc(/C=C/c2cc(OC)c(OC)cc2CC[N+](C)(C)C)cc1	none (no result: IL1B secr inh, HT1080-NT tox, HT1080 IDH1KD tx)
COc1cccc(-c2nc3cc4c(cc3cc2CN(C(=O)c2csc(C)n2)C2CC2)CCC4)c1OC	TDP1 cell noCPT 23µM (no result: IL1B secr inh, HT1080-NT tox, HT1080 IDH1KD tx)
COC(=O)C1=C(C)NC(=O)NC1c1cccs1 (stereo not drawn)	none (no result: IL1B secr inh, HT1080-NT tox, TDP1 cell noCPT, HT1080 IDH1KD tx, DT40 TDP1 CPT)
COc1ccc(C(=O)NNC(=O)CSc2nnc(C3CC3)n2C)cc1	none
Cc1cc(NC(=O)CS(=O)(=O)c2cn(Cc3cccc(Cl)c3)c3ccccc23)no1	HT1080-NT tox inconclusive, TDP1 cell noCPT 20.6µM, HT1080 IDH1KD tx inconclusive, DT40 TDP1 CPT 25.9µM
COC[C@@H]1CN(C(=O)c2n[nH]c3ccccc23)C[C@H]1c1nc(C)no1	none (no result: IL1B secr inh, HT1080-NT tox, TDP1 cell noCPT, HT1080 IDH1KD tx, DT40 TDP1 CPT)
COc1cc(Cl)ccc1C(=O)N1C[C@@H](CO)[C@H](c2ccncc2)C1	none (no result: IL1B secr inh, HT1080-NT tox, TDP1 cell noCPT, HT1080 IDH1KD tx, DT40 TDP1 CPT)
COc1ccc2nc([C@H]3CCN(C4CCN(C)CC4)C3)[nH]c2c1	none (no result: IL1B secr inh, HT1080-NT tox, TDP1 cell noCPT, HT1080 IDH1KD tx, DT40 TDP1 CPT)
CO/N=C/c1ccc(N2CCN(C(=O)c3ccc(C)cc3)CC2)c([N+](=O)[O-])c1	TDP1 cell noCPT 14.6µM, DT40 TDP1 CPT 18.4µM
COc1cc2c(cc1OC)CN(C(C)C(=O)N1CCc3ccccc31)CC2 (stereo not drawn)	HT1080-NT tox inconclusive, TDP1 cell noCPT 18.4µM, HT1080 IDH1KD tx inconclusive, DT40 TDP1 CPT inconclusive
CCOC(=O)c1cnc2sc3c(n2c1=O)CCCC3	TDP1 cell noCPT 15µM, DT40 TDP1 CPT 26µM
COc1cc(N=c2ssnc2Cl)cc(OC)c1	IL1B secr inh inconclusive, TDP1 cell noCPT 13µM, DT40 TDP1 CPT 10µM, 12-LOX inh inconclusive
O=C(CC1C(=O)NCCN1CC(c1ccccc1)c1ccccc1)NCc1ccon1 (stereo not drawn)	none (no result: IL1B secr inh, HT1080-NT tox, TDP1 cell noCPT, HT1080 IDH1KD tx, DT40 TDP1 CPT)
C#Cc1cccc(NC(=O)c2ccc(Cl)cc2Cl)c1	TDP1 cell noCPT 29µM
CCn1cc(S(=O)(=O)CC(=O)Nc2cccc(C)c2)c2ccccc21	none
